Screens deposited in PubChem by National Center for Advancing Translational Sciences (NCATS).
Compounds with a hit are over-represented: about 6.1% of the library has one in this group of screens.
ALOX15 inhib: qHTS Assay for Inhibitors of 15-hLO (15-human lipoxygenase) | Polyunsaturated fatty acid lipoxygenase ALOX15 (Homo sapiens), P16050 | purified 15hLO-1, xylenol orange hydroperoxide absorbance | Potency, µM (top dose mostly 57.1 µM), for the others: top-dose activity change, negative = inhibition, most hits filed as inhibitors | actives 1.4% (n = 74,000); further: nearly all actives have a fitted effect of over 55% in size
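Inhibition is scored from a chromogenic endpoint. After 15 min enzyme-compound contact, arachidonic acid (50 uM final) reacts 6 min with 40 nM 15hLO-1 at room temperature, then Fe-XO reagent is added for 30 min and absorbance ratio recorded.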
Hsp90 Hop PPI: qHTS Assay for Disrupters of an Hsp90 Co-Chaperone Interaction; Potency, µM (top dose mostly 57 µM), for the others: top-dose activity change, negative = inhibition; actives 0.44% (n = 71,000); Hsp90 C-terminal peptide / TPR2A (Hop) interaction, human; AID 595, 2007; AlphaScreen TPR2A-His6 binding biotin-Hsp90 C-terminal peptide; active means well fitted curve in either direction with a large enough effect; inconclusive means small, poorly fitted or top-dose-only effect, or another doubt
ERK AVP inh: qHTS Assay for Inhibitors of the ERK Signaling Pathway using a Homogeneous Screening Assay. AID 995, 2007. actives 0.99% (n = 72,000). Potency, µM (top dose mostly 57.5 µM), for inactives: at the top dose activity, negative = inhibition, hits mostly inhibitors. HEK293-V1b, vasopressin-stimulated pERK AlphaScreen; further: nearly all actives have a fitted effect of over 55% in size
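HEK293 cells stably expressing V1b receptor, seeded overnight in 1% FBS, were treated with compounds for 30 min at 37C, then stimulated 5 min with 25 nM vasopressin; phospho-ERK read by AlphaScreen SureFire after lysis.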
PK Bst: Pyruvate Kinase; Potency, µM; purified pyruvate kinase, luminescence ATP production; ribose 5-phosphate activator present at AC10; actives 1.2% (n = 51,000); in the data active means potency below about 11 µM; inconclusive means mostly about 12 µM to 25 µM;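 the screen sought inhibitors and activators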;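 further: scaled between full activation by ribose 5 phosphate and full inhibition by luteolin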
Tau filament bind: qHTS Assay for Tau Filament Binding; Microtubule-associated protein tau (Homo sapiens), P10636; recombinant tau filaments, thioflavin S fluorescence, 15 h; filaments grown with octadecylsulfate alongside compound; Potency, µM (highest dose often 57.1 µM), inactives show at the highest dose activity change, negative = inhibition; actives 2% (n = 71,000); AID 596, 2007;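 further: actives lower thioflavin S fluorescence by blocking filaments or displacing dye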
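Read-out: ThS fluorescence, 450 nm excitation/510 nm emission; lower signal marks blocked filament formation or displaced dye. Tau at 1 uM with 30 uM ODS, 10 uM ThS, 5 mM DTT, 100 mM NaCl, 10 mM HEPES pH 7.4; 15 h, 37 C.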
FLuc inh: qHTS Assay for Inhibitors of Firefly Luciferase | Luciferin 4-monooxygenase (Photinus pyralis), P08659 | Potency, µM (titrated, usually from 57.1 µM), inactives show at the highest dose activity change, negative = inhibition, actives largely listed as inhibitors | purified firefly luciferase, luminescence, 8 min | AID 411, 2009 | actives 2.2% (n = 72,000); further: nearly all actives have a fitted effect of over 40% in size
Target sequence (P08659 whole entry, looked up): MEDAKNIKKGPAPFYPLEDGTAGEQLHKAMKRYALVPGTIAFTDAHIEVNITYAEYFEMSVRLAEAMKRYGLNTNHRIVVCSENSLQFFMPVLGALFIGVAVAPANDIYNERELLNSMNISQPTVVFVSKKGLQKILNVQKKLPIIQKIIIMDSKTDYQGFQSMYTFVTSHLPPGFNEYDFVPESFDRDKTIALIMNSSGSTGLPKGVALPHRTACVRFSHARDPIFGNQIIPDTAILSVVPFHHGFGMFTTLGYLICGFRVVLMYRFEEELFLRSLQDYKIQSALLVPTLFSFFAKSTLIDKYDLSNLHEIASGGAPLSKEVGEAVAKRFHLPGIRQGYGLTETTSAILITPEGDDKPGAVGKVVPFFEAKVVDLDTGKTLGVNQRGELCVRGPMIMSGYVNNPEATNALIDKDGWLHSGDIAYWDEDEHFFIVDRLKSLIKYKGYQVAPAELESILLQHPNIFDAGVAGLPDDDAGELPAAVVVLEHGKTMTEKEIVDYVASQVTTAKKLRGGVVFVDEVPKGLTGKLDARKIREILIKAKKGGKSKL
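Firefly luciferase (PKLight detection mix) with 10 uM ATP in pH 7.2 imidazole buffer (KCl, MgCl2, Tween 20, BSA). Compounds tested across a concentration series (qHTS). Luminescence read after 8 min at ambient temperature.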
* hit, by the source's call; ? = inconclusive; . = not tested or not shown; ! = not confirmed by another sample; [ ] = another dose, or the depositor's remark. Unless noted, the call rests on the fitted dose curve; in most records, active means well fitted curve in the direction sought with a large enough effect; inconclusive means small, poorly fitted or top-dose-only effect, or another doubt; inactive means no such curve, though single readings can be large; an effect the other way counts as inactive or inconclusive. Unless noted, on the % scale 0 is the no-effect control and ±100 the full control effect; potency means the concentration at half of the fitted maximal effect.

SMILES	ALOX15 inhib	Hsp90 Hop PPI	ERK AVP inh	PK Bst	Tau filament bind	FLuc inh
C=CCN1CCc2cccc3c2[C@@H]1Cc1ccc(O)c(O)c1-3	?	?	?	.	-26.1%	-16.4%
Cn1nc(-c2ccc(OCC(=O)N3CCN(Cc4ccccc4)CC3)cc2)c2ccccc2c1=O	-10.4%	-2.5%	31.6µM*	>57	5.7%	2.7%
O=C1C=C2C(=CCOC2O)O1 (stereo unspecified)	-0.1%	.	31.6µM*	.	.	.
CCCCOC(C)=O	10.6%	-2.6%	-4.5%	.	-6.0%	.
CN(C)c1ccc(N=O)cc1	-9.8%	-5.6%	?	.	-1.2%	.
N[C@H](Cn1cc(I)c(=O)[nH]c1=O)C(=O)O	.	-4.1%	.	.	-2.0%	0.6%
OC[C@H]1CCCN2CCCC[C@@H]12	.	-7.3%	.	.	?	-0.7%[11.4 µM]
Cc1cccc(N2CCc3c2nc2ccccc2c3N)c1	-15.8%	-1.8%	25.1µM*!	.	10.1%	?
COc1ccc(C2=NCC(=O)N(CC(=O)NCc3ccco3)c3sc4c(c32)CCCC4)cc1	?	-15.9%	-8.3%	>57	19.7%	-0.6%
c1ccc(CCCN2CCN(CCOC(c3ccccc3)c3ccccc3)CC2)cc1	25.1µM*	-5.6%	?	.	-6.5%	1.5%
Cc1cccc(C2=NCC(=O)N(CC(=O)NCc3ccco3)c3sc4c(c32)CCCC4)c1	25.1µM*	-16.0%	5.5%	>57	48.0%	0.3%
CC(C)CC(N(C)C)C1(c2ccc(Cl)cc2)CCC1 (stereo unspecified)	20µM*!	.	?	.	.	.
CC(=O)OCC1=C(C(=O)[O-])N2C(=O)[C@@H](NC(=O)CCC[C@@H](N)C(=O)[O-])[C@@H]2SC1.[Zn+2]	25.1µM*	-18.0%	11.0%	.	-11.1%	4.2%
Fc1ccc(C(OCCN2CCN(CCCc3ccccc3)CC2)c2ccc(F)cc2)cc1	-9.6%[25.6 µM]	5.1%	?	.	?	1.6%
CC(C)(C)c1ccccc1O	-3.7%	-9.6%	7.3%	.	-6.6%	.
CC(C)(C)c1cc(O)ccc1O	20µM*	-0.6%[11 µM]	-13.1%[11.5 µM]	.	-7.0%[11.4 µM]	0.7%[11.4 µM]
C[C@@H](O)CN(CCN(C[C@@H](C)O)C[C@@H](C)O)C[C@@H](C)O.O=[N+]([O-])O.[Cu]	3.98µM*	-1.8%[11 µM]	-14.4%[11.5 µM]	.	?	4.5%[11.4 µM]
CC(=O)CCC(C)=O	1.6%	-3.1%	9.1%	.	6.8%	.
N=C(N)c1c(O)n(C2CCCCC2)c(=O)n(C2CCCCC2)c1=O	-17.6%	4.7%	48.9%	>57	15.8µM*	0.1%
C[N+]1(C)[C@@H]2CC[C@H]1CC(OC(=O)c1c[nH]c3ccccc13)C2 (stereo partly specified)	15.8µM*	-8.6%	?	.	-9.3%	-4.0%
CC(=O)[O-].CC(=O)[O-].CC(=O)[O-].[Cr+3]	-0.1%	1.4%	2.5%	.	12.6µM*	.
Cc1ccc(OP(=O)(Oc2ccc(C)cc2)Oc2ccc(C)cc2)cc1	-16.6%	15.8µM*	55.6%	.	-2.9%	.
CN(C)C(=O)Nc1cccc(OC(=O)N(C)C)c1	7.6%	-6.4%	0.6%	>57	10.5%	1.1%
O=S(=O)(Nc1nccs1)c1ccc([As](=O)(O)O)cc1	15.8%[11.4 µM]	0.1%[11 µM]	-1.0%[11.5 µM]	.	14.9%[11.4 µM]	1.2%[11.4 µM]
ClP(Cl)(Cl)(Cl)Cl	-23.4%	-1.9%	35.9%	.	0.3%	.
SMILES	ALOX15 inhib	Hsp90 Hop PPI	ERK AVP inh	PK Bst	Tau filament bind	FLuc inh
O=C(O)C(O)(c1ccc(-c2ccccc2)cc1)c1ccc(-c2ccccc2)cc1	-22.6%[11.4 µM]	1.9%[11 µM]	14.0%[11.5 µM]	.	13.6%[11.4 µM]	4.0%[11.4 µM]
COCc1cc(C)c(C#N)c(=S)[nH]1	1.58µM*	-0.3%	-18.2%	>57	3.2%	-0.4%
CN1CCN(c2ccc(N)c(N3CCN(C)CC3)c2)CC1	-7.0%	4.6%	?	>57	20µM*	-7.2%
C[N+](=O)[O-]	0.3%	-1.6%	-8.7%	.	13.5%	.
C[C@H]1[C@@H](O)[C@@H](C)/C=C\C=CCC\C=C/C=C\C=C/C=C[C@@H](O[C@H]2O[C@@H](C)[C@@H](O)[C@@H](N)[C@@H]2O)C[C@@H]2O[C@@](O)(C[C@@H](O)[C@H]2C(=O)O)C[C@@H](O)[C@@H](O)CC[C@@H](O)C[C@@H](O)C[C@@H](O)CC(=O)O[C@H]1C	7.94µM*	-6.3%[26 µM]	-8.7%[25.7 µM]	.	13.5%[25.6 µM]	8.0%[25.5 µM]
O=C1C2CC=CCC2C(=O)N1SC(Cl)(Cl)Cl (stereo unspecified)	?	-2.0%	15.8µM*	.	4.3%	.
C/C=C(\C)C(=O)O[C@@H]1C(C)=C2[C@H]([C@@H]1OC(=O)CCCCCCC)[C@@](C)(OC(C)=O)C[C@@H](OC(=O)CCC)[C@@]1(O)[C@H]2OC(=O)[C@]1(C)O	20µM*	-11.9%	20.2%	.	-17.7%	-0.2%
Cc1cc(C)cc(OP(=O)(Oc2cc(C)cc(C)c2)Oc2cc(C)cc(C)c2)c1	-12.2%	?	45.8%	.	-11.9%	.
COC(=O)Nc1cccc(OC(=O)Nc2cccc(C)c2)c1	-29.1%	-1.1%	31.6µM*	.	-5.9%	.
O=CN1C[C@H]2C[C@@H](C1)c1cccc(=O)n1C2	.	2.9%	.	.	-19.9%	0.5%[11.4 µM]
CCCN(CCC)[C@@H]1CCc2c(OC)cccc2[C@@H]1C	6.8%[25.6 µM]	-2.3%	-15.9%	.	-29.3%	0.2%
Nc1ccccc1C(=O)OCCOc1ccccc1	-1.6%	29.4%	17.6%	?	-17.3%	12.6µM*
COC1=C[C@H]2[C@@H]3Cc4ccc(OC)c(O)c4[C@@]2(CCN3C)CC1=O	.	-7.1%	.	.	?	4.1%[11.4 µM]
CC(C)[C@@]1(NC(=O)[C@@H]2C[C@H]3c4cccc5[nH]cc(c45)C[C@@H]3N(C)C2)O[C@@]2(O)[C@H]3CCCN3C(=O)[C@@H](Cc3ccccc3)N2C1=O	.	-8.4%	.	.	226.0%	1.8%[11.4 µM]
